CYP2C9 act: CYP2C9 (human) activation; recombinant CYP2C9, luciferin-H conversion, luminescence; stronger effect = higher value; factor 1 = untreated enzyme, 0 = blocked; activation factor at 5 µM; 1.4% of 96,000 active; AID 1024;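 active = activation factor of 2 or more for CYP2C9 at a 5 µM dose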
Target sequence (P11712 whole entry, looked up): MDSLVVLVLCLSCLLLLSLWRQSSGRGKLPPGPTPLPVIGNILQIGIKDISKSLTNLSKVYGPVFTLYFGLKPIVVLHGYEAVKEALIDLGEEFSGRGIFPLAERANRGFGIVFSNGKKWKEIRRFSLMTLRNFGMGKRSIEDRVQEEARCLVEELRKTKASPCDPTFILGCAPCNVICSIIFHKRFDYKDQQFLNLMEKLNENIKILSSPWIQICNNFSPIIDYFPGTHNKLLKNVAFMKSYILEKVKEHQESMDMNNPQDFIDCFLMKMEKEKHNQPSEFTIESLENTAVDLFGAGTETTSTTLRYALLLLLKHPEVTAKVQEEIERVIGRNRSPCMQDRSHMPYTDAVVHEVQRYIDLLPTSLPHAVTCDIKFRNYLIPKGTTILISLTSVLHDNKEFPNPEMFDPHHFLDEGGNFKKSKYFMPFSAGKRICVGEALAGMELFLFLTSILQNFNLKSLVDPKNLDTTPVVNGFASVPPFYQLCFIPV
CYP2C9 inhib: inhibitors of human CYP2C9; P11712; CYP2C9 Supersomes, luciferin-H conversion, luminescence; inhibition, % at 5 µM; 20% of 96,000 active; AID 777;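 active = blocking of liver enzyme CYP2C9 beyond about 50% at 5 µM, limit read from the data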
CYP2C19 act: activators of human cytochrome P450 2C19; P33261; recombinant CYP2C19, luciferin-H EGE luminescence; stronger effect = higher value; 0 = fully inhibited enzyme, 1 = untreated enzyme; activation factor at 5 µM; 96,000 tested, under 10 active; AID 1025;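 active = activation factor of at least 2 at 5 µM in the primary screen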
Cav32 inh: blocks human Cav3.2 T-type calcium channel | Cav3.2-expressing cells, Fluo-4 calcium fluorescence FDSS; stronger effect = lower value | B-score at 10 µM | 4% of 100,000 active | O95180;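 active = single-dose well whose peak fluorescence ratio is a statistical outlier from its plate by either plate-standardised score or position-corrected B-score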
CYP2C19 inh: inhibitors of human CYP2C19. inhibition, % at 5 µM. 21% of 96,000 active. CYP2C19 Supersomes, luciferin-H EGE luminescence, 30 min. P33261. AID 778;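 active = CYP2C19 inhibition above a set limit at 5 µM in the primary screen, cut at about 50% in these data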
Each line names hits and unclear results; the compound was inactive in the other large screens. Shown are actives, neighbours in structure and some others; about 27% of the full set was active somewhere.

COC(=O)NCC1(C)CC(NC(=O)OC)CC(C)(C)C1 (stereo not drawn)	CYP2C19 inh 77 (no result: Cav32 inh)
Cc1nccn1CC(O)COc1ccccc1 (stereo not drawn)	none (no result: CYP2C9 act, CYP2C9 inhib, CYP2C19 act, CYP2C19 inh)
CC(C)CNC(=O)c1cccc(C(=O)NCC(C)C)c1	none
O=C(/C=C/c1ccco1)NC(=S)Nc1ccc(Cl)cn1	none
O=C(c1cnc2sccn2c1=O)N(Cc1ccccc1)c1ccccn1	CYP2C9 inhib 50.3
CCN(CC)S(=O)(=O)c1cccc(-c2nnc(SCc3nnc(-c4cccs4)o3)n2N)c1	CYP2C9 inhib 76, CYP2C19 inh 58
CCc1cc(-c2n[nH]c(=S)n2-c2ccccc2C)cs1	CYP2C9 inhib 52 (no result: Cav32 inh)
CCOC(=O)c1ccc(NC(=O)COc2ccc(S(=O)(=O)NC(C)CC)cc2)cc1 (stereo not drawn)	none
Cc1cccc(/C(N)=N/OC(=O)CCc2ccccc2)c1	CYP2C9 inhib 54
CC1(C(=O)NCCCNc2ncc(C(F)(F)F)cc2Cl)C=CC2(CCCCC2)N1C(=O)c1ccccc1 (stereo not drawn)	none (no result: CYP2C9 act, CYP2C9 inhib, CYP2C19 act, CYP2C19 inh)
CCc1cccc(CC)c1N(COC)C(=O)Cn1c(CO)nc2ccccc21	CYP2C9 inhib 51
COc1cccc(C2CC(=O)N3CN(c4cccc(Cl)c4C)CSC3=C2C#N)c1OC (stereo not drawn)	CYP2C9 inhib 97.4
CCOC(=O)N1CCC(NC(=O)c2cnc3n(c2=O)CCS3)CC1	none (no result: CYP2C9 act, CYP2C9 inhib, CYP2C19 act, CYP2C19 inh)
FC(F)(F)c1cccc(N2CCN(Cc3cccnc3)CC2)c1	CYP2C9 inhib 81, CYP2C19 inh 96
CN(C#N)c1nc(N2CCOCC2)nc(N2CCOCC2)n1	none (no result: CYP2C9 act, CYP2C9 inhib, CYP2C19 act, CYP2C19 inh)
COc1ccc(Cl)cc1NC(=O)C(C)Sc1nncn1C (stereo not drawn)	none (no result: Cav32 inh)
CCC1CCCCN1C(=O)CSc1nnc(-c2ccc(OC)cc2)o1 (stereo not drawn)	CYP2C19 inh 85
CC1=C(C(N)=O)C(c2ccccn2)n2nc(SCc3ccccc3)nc2N1 (stereo not drawn)	none (no result: CYP2C9 act, CYP2C9 inhib, CYP2C19 act, CYP2C19 inh)
C[C@H]1[C@@H](OC(=O)CCC(=O)O)O[C@@H]2OC3(C)CC[C@H]4[C@H](C)CC[C@@H]1[C@@]24OO3	none (no result: CYP2C9 act, CYP2C9 inhib, CYP2C19 act, CYP2C19 inh)
Cn1nc(C(F)(F)F)c(/C=N/OCc2c(Cl)cccc2Cl)c1Cl	CYP2C9 inhib 80, CYP2C19 inh 52
O=S(=O)(c1ccc(OCC(O)CN2CCN(c3ccccc3)CC2)cc1)N1CCOCC1 (stereo not drawn)	CYP2C19 inh 64.2
COc1ccc(CNc2nc3ccccc3n2CCN2CCCCC2)c(OC)c1	none
CC1(OC(=O)c2ccco2)C(=O)C=C2C=C(C3CC3)OC=C2C1=O (stereo not drawn)	none (no result: CYP2C9 act, CYP2C9 inhib, CYP2C19 act, CYP2C19 inh)
Cc1cccc(N(CC(=O)NC2CCCCC2)C(=O)c2ccc(C)s2)c1	CYP2C9 inhib 60
CCn1cc(Br)c(C(=O)Nc2ccc(Cl)c(Cl)c2)n1	none (no result: CYP2C9 act, CYP2C9 inhib, CYP2C19 act, CYP2C19 inh)
COc1ccc(CN=Cc2c(C(F)(F)F)[nH][nH]c2=O)cc1	none
Cc1ccc(N2C(=O)c3ccc(C(=O)N4CCOCC4)cc3C2=O)cc1C	none (no result: CYP2C9 act, CYP2C9 inhib, CYP2C19 act, CYP2C19 inh)
O=C(c1ccc(N2CCCCC2)c([N+](=O)[O-])c1)N(Cc1ccccc1)c1ccccn1	Cav32 inh -4.46
CC1=Nc2ncnn2C(c2ccccc2)/C1=N\O (stereo not drawn)	none
CC(=NC1CC1)c1c(-c2ccccc2)[nH]n(-c2nc3ccccc3s2)c1=O	none
CCOC(=O)c1ccc(CC(=O)c2oc3cc(O)ccc3c2C)o1	CYP2C9 inhib 65.5
CCOC(=O)c1nnn(-c2nonc2N)c1-c1ccccc1	CYP2C19 inh 71.6
COc1ccc(NC(=O)C2CCCN2S(=O)(=O)c2ccc(C)cc2)cc1 (stereo not drawn)	CYP2C9 inhib 75, CYP2C19 inh 74
CCO[C@H]1OC(C(N)=O)=C[C@@H](C)[C@@H]1CCCO	none (no result: CYP2C9 act, CYP2C9 inhib, CYP2C19 act, CYP2C19 inh)
Cc1ccc(C(=O)OCC(=O)Nc2ccc3c(c2)OCO3)cc1S(=O)(=O)N1CCOCC1	CYP2C9 inhib 51
CCCc1ccc(/C=C2\C(=O)c3ccccc3C(O)=C2C(=O)OCC)cc1	CYP2C9 inhib 92, CYP2C19 inh 78
Cc1ccc(S(=O)(=O)N2CCCSCC2)cc1	none
COCCCn1[nH]c2c3c(ccc2c1=O)C(=O)c1ccccc1C3=O	CYP2C9 inhib 63.6
Cn1c(SCc2nc(-c3cccs3)no2)nnc1C1CCCCC1	CYP2C19 inh 78.0
CS(=O)(=O)c1cccc(C(=O)NC(c2ccccc2)c2ccccc2)c1	CYP2C9 inhib 97, CYP2C19 inh 75 (no result: Cav32 inh)

High-throughput results as filed in PubChem BioAssay.
